PubChem BioAssay (EPA / NIEHS)
Values joined by “and” are separate entries in the source; they are usually repeats but may differ in a detail not shown here. Identical values can stand only once. A structure can be active in one record and inactive in another. Active and inactive are the calls of the source. How the source made its calls: active means hit-call score of the fitted dose curve at least 0.9, where 1 is the maximum; inactive means score below 0.9.

Experiments:
[1] = APR_HepG2_P-H2AX_72hr: Apredica 72-hour HepG2 Assay for H2AX Phosphorylation (AID 2282916); conditions: imaging, actives raise or lower the signal;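 further: phospho-histone H2A.x immunostain intensity per cell marking DNA damage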
Summary of the method: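 Human hepatoma HepG2 cells are dosed across ten concentrations (0.39 to 200 uM, 0.5% v/v DMSO) and incubated 72 hr. Phospho-histone H2A.x is then detected by antibody staining alongside c-Jun and Hoechst, and quantified by automated fluorescence imaging.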

[2] = APR_HepG2_MitoticArrest_72hr: Apredica 72-hour HepG2 Assay for Mitotic Arrest (AID 2282918); conditions: high-content imaging, actives raise or lower the signal
Summary of the method: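 HepG2 cells treated 72 h at 0.39–200 uM, 0.5% DMSO final; formaldehyde-fixed, stained with Hoechst 33342 and phospho-histone H3 antibody, imaged by high-content fluorescence; bidirectional fit versus DMSO.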

[3] = APR_HepG2_MicrotubuleCSK_72hr: Apredica 72-hour HepG2 Assay for Microtubule CSK Stabilty (AID 2282919); conditions: HepG2 microtubule cytoskeleton, high-content imaging, actives raise or lower the signal
Summary of the method: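 Ten-point dosing (0.39–200 uM, 0.5% DMSO) of HepG2 for 72 hr, with taxol as the cytoskeletal positive control. The cells were formaldehyde-fixed and then stained with alpha-tubulin/Cy5 and Hoechst. Imaging at 20x used a −2 um Z offset for tubulin.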

[4] = APR_HepG2_P-H2AX_24hr: Apredica 24-hour HepG2 Assay for H2AX Phosphorylation (AID 2282920); conditions: high-content imaging, actives raise or lower the signal
Summary of the method: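 HepG2 cells dosed 24 h at 0.39–200 uM (10 points, duplicate, 0.5% DMSO final). Formaldehyde-fixed and permeabilized, then immunostained for phospho-H2A.x with Hoechst. Fluorescence quantified by high-content imaging, fitted bidirectionally versus DMSO.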

[5] = APR_HepG2_StressKinase_72hr: Apredica 72-hour HepG2 Assay for Stress Kinase (AID 2282921); conditions: HepG2 stress kinase (phospho-c-Jun) imaging, actives raise or lower the signal
Summary of the method: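 After a 72 h compound treatment spanning 0.39 to 200 uM, formaldehyde-fixed cells are labelled for phosphorylated c-Jun and nuclei, imaged by automated fluorescence microscopy, and activity is fitted in both directions relative to DMSO controls.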

[6] = APR_HepG2_StressKinase_24hr: Apredica 24-hour HepG2 Assay for Stress Kinase (AID 2282922); conditions: HepG2 stress kinase (phospho-c-Jun) imaging, actives raise or lower the signal
Summary of the method: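 After 24 hr compound treatment (up to 200 uM, final DMSO 0.5% v/v), HepG2 cells are fixed and multiplex-labeled; phospho-c-Jun intensity is captured by high-content fluorescence imaging and analyzed relative to DMSO.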

[7] = APR_HepG2_p53Act_72hr: Apredica 72-hour HepG2 Assay for p53 Activation (AID 2282923); conditions: high-content imaging, actives raise or lower the signal;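 further: average cellular p53 protein immunofluorescence intensity in HepG2 cells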
Summary of the method: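 Imaging-based endpoint: after 72 hr compound exposure (up to 200 uM, 0.5% DMSO), fixed and permeabilized monolayers were labelled with anti-p53 antibody and imaged; signal change in either direction was fitted relative to DMSO controls.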

[8] = APR_HepG2_MitoMass_72hr: Apredica 72-hour HepG2 Assay for Mitochondrial Mass (AID 2282924); conditions: high-content imaging, actives raise or lower the signal;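 further: MitoTracker Red CMXRos stain intensity per cell imaged as mitochondrial mass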
Summary of the method: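 Steps: treat HepG2 72 hr (0.39–200 uM, duplicate wells); load MitoTracker Red CMXRos, 250 nM, 30 min; fix with 3.7% formaldehyde, permeabilise with 0.5% Triton X-100; capture images, nuclei via Hoechst 33342; fit bidirectionally against DMSO.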

[9] = APR_HepG2_NuclearSize_72hr: Apredica 72-hour HepG2 Assay for Nuclear Size (AID 2282925); conditions: high-content imaging, actives raise or lower the signal
Summary of the method: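 Compounds (0.39–200 uM, final DMSO 0.5%) were applied to HepG2 for 72 hr. Cells were then formaldehyde-fixed, permeabilized and labelled with Hoechst 33342. Nuclear diameter was quantified from six images per well.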

[10] = ATG_CRE_CIS: Attagene CIS-FACTORIAL HepG2 Assay for human cAMP Responsive Element (CRE) binding protein 3 (AID 2282926); conditions: HepG2 CRE cis-reporter, Attagene multiplexed mRNA; actives raise or lower the signal
Summary of the method: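 Induced reporter mRNA from a CRE cis element, measured in HepG2 among many multiplexed units at 24 h. Detection used RT-PCR plus capillary electrophoresis of fluorescent fragments; DMSO served as negative control.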

[11] = ATG_DR4_LXR_CIS: Attagene CIS-FACTORIAL HepG2 Assay for human Liver X Receptor (LXR), DR4 submotif (AID 2282929); conditions: HepG2 Attagene DR4 cis-reporter, mRNA transcription; actives raise or lower the signal
Summary of the method: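 HepG2 cells transiently transfected with cis-promoter-driven multiplexed reporter units (DR4 element) were dosed for 24 h. Reporter mRNA was quantified by RT-PCR, fluorescent primer extension, HpaI digestion and capillary electrophoresis; bidirectional fitting versus DMSO baseline.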

[12] = biological target: Aryl hydrocarbon receptor (Homo sapiens) (UniProt P35869); experiment: ATG_Ahr_CIS: Attagene CIS-FACTORIAL HepG2 Assay for human Aryl Hydrocarbon Receptor (Ahr) (AID 2282930); conditions: HepG2 AhR cis-factorial reporter transcription; actives raise or lower the signal
Sequence of Aryl hydrocarbon receptor (Homo sapiens) (P35869 whole entry, looked up): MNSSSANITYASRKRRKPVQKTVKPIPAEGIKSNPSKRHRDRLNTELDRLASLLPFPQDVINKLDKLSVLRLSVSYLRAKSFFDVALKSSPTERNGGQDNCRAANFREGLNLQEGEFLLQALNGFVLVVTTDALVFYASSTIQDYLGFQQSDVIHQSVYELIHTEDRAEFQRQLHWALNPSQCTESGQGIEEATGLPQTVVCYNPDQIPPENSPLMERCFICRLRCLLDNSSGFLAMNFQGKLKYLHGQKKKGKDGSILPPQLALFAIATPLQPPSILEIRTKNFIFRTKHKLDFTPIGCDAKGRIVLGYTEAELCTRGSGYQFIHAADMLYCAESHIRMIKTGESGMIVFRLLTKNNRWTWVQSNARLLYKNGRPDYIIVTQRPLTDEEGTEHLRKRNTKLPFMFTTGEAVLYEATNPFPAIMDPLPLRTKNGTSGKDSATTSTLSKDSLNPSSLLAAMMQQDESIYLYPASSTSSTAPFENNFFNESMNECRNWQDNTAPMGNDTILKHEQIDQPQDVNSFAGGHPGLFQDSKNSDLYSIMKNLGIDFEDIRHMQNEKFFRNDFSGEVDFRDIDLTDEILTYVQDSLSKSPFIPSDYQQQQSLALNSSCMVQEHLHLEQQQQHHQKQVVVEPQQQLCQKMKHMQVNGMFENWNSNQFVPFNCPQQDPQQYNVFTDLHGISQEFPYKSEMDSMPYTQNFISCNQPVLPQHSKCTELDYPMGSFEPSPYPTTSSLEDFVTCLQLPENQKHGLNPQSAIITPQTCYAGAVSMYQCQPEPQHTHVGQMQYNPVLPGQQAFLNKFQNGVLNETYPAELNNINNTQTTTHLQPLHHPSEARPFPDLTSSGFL
Summary of the method: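 Following 24 h of chemical dosing, transfected HepG2 liver cells with cis-driven reporter units were lysed for RNA; reporter mRNA was quantified via RT-PCR and capillary electrophoresis, and responses fitted bidirectionally from DMSO.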

[13] = ATG_AP_1_CIS: Attagene CIS-FACTORIAL HepG2 Assay for human Activator Protein 1 (AP-1) (AID 2282931); conditions: HepG2 Attagene cis-factorial AP-1 reporter mRNA; actives raise or lower the signal
Summary of the method: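 HepG2 cells transiently transfected with cis-element-driven multiplex reporter units; 24 h compound exposure. Reporter mRNA quantified by RT-PCR, FAM-labelled fragments resolved by capillary electrophoresis; bidirectional fit versus DMSO baseline.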

[14] = ATG_BRE_CIS: Attagene CIS-FACTORIAL HepG2 Assay for human Bone Morphogenetic Protein (BMP) Response Element (BRE) (AID 2282933); conditions: HepG2 BMP response element reporter, Attagene transcription factor profiling; actives raise or lower the signal
Summary of the method: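 Gain- or loss-of-signal was derived by bidirectional fitting against DMSO controls. The signal came from reporter mRNA, measured by RT-PCR and capillary electrophoresis, in HepG2 cells transiently carrying multiple reporter units and dosed for 24 h.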

[15] = biological target: Retinoic acid receptor alpha (Homo sapiens) (UniProt P10276); experiment: ATG_DR5_RAR_CIS: Attagene CIS-FACTORIAL HepG2 Assay for human Retinoic Acid Receptor Alpha (RARE), DR5 submotif (AID 2282934); conditions: HepG2 Attagene cis-factorial RARE DR5 reporter, mRNA; actives raise or lower the signal;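 on AC50: reporter responds to endogenous RAR alpha beta and gamma in HepG2 not RARA alone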
Sequence of Retinoic acid receptor alpha (Homo sapiens) (P10276 whole entry, looked up): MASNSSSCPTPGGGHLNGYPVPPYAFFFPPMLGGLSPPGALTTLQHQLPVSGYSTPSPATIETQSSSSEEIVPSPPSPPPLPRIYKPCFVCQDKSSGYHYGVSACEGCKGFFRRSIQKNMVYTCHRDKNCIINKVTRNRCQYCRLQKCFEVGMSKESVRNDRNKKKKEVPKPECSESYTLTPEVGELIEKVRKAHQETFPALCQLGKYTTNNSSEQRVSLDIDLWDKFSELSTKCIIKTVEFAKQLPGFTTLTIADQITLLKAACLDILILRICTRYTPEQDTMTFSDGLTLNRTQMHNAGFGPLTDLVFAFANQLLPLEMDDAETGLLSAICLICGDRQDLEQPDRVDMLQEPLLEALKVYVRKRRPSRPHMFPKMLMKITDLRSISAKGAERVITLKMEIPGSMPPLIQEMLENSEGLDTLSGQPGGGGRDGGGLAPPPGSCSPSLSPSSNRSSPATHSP
Summary of the method: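 Transfected HepG2 reporter cells are exposed to chemicals for 24 h. Then RNA is extracted and the DR5 element reporter transcript is measured by RT-PCR and capillary electrophoresis, with bidirectional curve fitting relative to DMSO.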

[16] = biological target: Transcription factor E2F1 (Homo sapiens) (UniProt Q01094); experiment: ATG_E2F_CIS: Attagene CIS-FACTORIAL HepG2 Assay for human E2F Transcription Factor 1 (AID 2282935); conditions: HepG2 Attagene cis-reporter, E2F reporter RNA transcripts; actives raise or lower the signal
Sequence of Transcription factor E2F1 (Homo sapiens) (Q01094 whole entry, looked up): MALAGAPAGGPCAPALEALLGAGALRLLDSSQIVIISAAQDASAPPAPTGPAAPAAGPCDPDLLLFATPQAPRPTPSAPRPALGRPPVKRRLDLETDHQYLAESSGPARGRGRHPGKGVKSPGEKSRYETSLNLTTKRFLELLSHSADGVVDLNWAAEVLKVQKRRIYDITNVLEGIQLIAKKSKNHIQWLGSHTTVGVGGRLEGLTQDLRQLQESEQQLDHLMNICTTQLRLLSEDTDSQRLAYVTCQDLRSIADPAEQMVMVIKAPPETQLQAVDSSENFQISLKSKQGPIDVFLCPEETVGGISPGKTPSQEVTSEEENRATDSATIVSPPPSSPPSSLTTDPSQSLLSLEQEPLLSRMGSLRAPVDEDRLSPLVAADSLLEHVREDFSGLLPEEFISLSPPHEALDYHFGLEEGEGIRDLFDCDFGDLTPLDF
Summary of the method: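 First, HepG2 cells were transfected with reporter transcription units. Next, they were dosed for 24 h. Then RNA was isolated, converted to cDNA, PCR-amplified, FAM-labeled, HpaI-digested and analyzed by capillary electrophoresis.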

[17] = ATG_AP_2_CIS: Attagene CIS-FACTORIAL HepG2 Assay for human Activator Protein 2 (AP-2) (AID 2282932); conditions: HepG2 AP-2 cis-reporter, Attagene transcription factor profiling; actives raise or lower the signal
Summary of the method: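 Cells (HepG2) transfected with promoter-driven reporter constructs, treated 24 h. Total RNA reverse-transcribed, reporter cDNA PCR-amplified, FAM-labelled by primer extension, digested, resolved by capillary electrophoresis. Activity fitted both directions versus DMSO.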

[18] = ATG_CMV_CIS: Attagene CIS-FACTORIAL HepG2 Assay for human CMV (Internal Marker) (AID 2282928); conditions: HepG2 CMV promoter reporter, transcription factor profiling; actives raise or lower the signal;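 further: endpoint acts as a background internal control marker rather than a target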
Summary of the method: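 24 h chemical treatment, HepG2 with transient multi-reporter transfection; RNA → oligo(dT) RT → PCR → 6-FAM extension → HpaI digest → CE fluorescence. Bidirectional fit, DMSO negative control.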

[19] = biological target: CCAAT/enhancer-binding protein beta (Homo sapiens) (UniProt P17676); experiment: ATG_C_EBP_CIS: Attagene CIS-FACTORIAL HepG2 Assay for human CCAAT/Enhancer Binding Protein (C/EBP) beta (AID 2282927); conditions: HepG2 Attagene cis-factorial transcription factor reporter; actives raise or lower the signal
Sequence of CCAAT/enhancer-binding protein beta (Homo sapiens) (P17676 whole entry, looked up, the tested form may be a part): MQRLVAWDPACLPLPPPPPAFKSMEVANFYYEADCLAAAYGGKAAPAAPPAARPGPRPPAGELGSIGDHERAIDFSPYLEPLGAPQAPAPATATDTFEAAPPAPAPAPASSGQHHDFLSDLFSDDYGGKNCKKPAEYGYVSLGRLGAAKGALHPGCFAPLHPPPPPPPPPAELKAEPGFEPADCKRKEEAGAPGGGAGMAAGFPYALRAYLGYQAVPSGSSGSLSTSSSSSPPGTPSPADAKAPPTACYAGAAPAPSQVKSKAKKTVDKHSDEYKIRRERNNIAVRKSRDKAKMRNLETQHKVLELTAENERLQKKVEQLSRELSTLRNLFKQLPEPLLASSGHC
Summary of the method: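 Chemical-treated HepG2 cells (24 h) bearing cis-regulated reporter constructs were processed for total RNA, then reverse transcription, PCR amplification, fluorescent primer extension and fragment analysis; gain- and loss-of-signal were fitted against DMSO.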

Measured: AC50

COC(=O)c1cccc(C)c1S(=O)(=O)NC(=O)Nc1nc(OCC(F)(F)F)nc(N(C)C)n1
not listed: [17] | [18] | [19]
inactive: all other assays above

CCN(Cc1c(F)cccc1Cl)c1c([N+](=O)[O-])cc(C(F)(F)F)cc1[N+](=O)[O-]
active: [3] 34.6 µM | [11] 8.45 µM | [13] 28.9 µM | [14] 1400 nM | [15] 1.8 µM
not listed: [17] | [18] | [19]
inactive: all other assays above

O=C(Nc1ccc([N+](=O)[O-])cc1Cl)c1cc(Cl)ccc1O
active: [2] 0.238 µM | [3] 0.0444 µM | [4] 1.8 µM | [10] 0.506 µM | [13] 1.01 µM | [14] 652 nM
not listed: [18] | [19]
inactive: all other assays above

CCC(C)OC(=O)N1CCCCC1CCO (stereo not given)
not listed: [17] | [18] | [19]
inactive: all other assays above

Cc1nn(C)c(Oc2ccccc2)c1C=NOCc1ccc(C(=O)OC(C)(C)C)cc1
active: [2] 40.3 µM | [3] 21.2 µM | [10] 0.0405 µM | [18] 0.0218 µM | [13] 0.0252 µM | [14] 40.9 nM | [15] 0.0303 µM
not listed: [17] | [19]
inactive: all other assays above

CSC(=O)c1cccc2nnsc12
not listed: [17] | [18] | [19]
inactive: all other assays above

C#C[C@]1(O)CC[C@H]2[C@@H]3CCC4=CC(=O)CC[C@@H]4[C@H]3CC[C@@]21CC
not listed: [15] | [17] | [18] | [19]
inactive: all other assays above

N[C@@H](Cc1cc(I)c(Oc2ccc(O)c(I)c2)c(I)c1)C(=O)O
active: [13] 22.6 µM
inactive: [1] | [2] | [3] | [4] | [5] | [6] | [7] | [8] | [9] | [10] | [19] | [18] | [11] | [13] | [14] | [16]

CCCCOC(=O)[C@@H](C)Oc1ccc(Oc2ccc(C(F)(F)F)cn2)cc1
not listed: [17] | [19]
inactive: all other assays above

COC(=O)c1ccccc1C(=O)O
not listed: [18] | [19]
inactive: all other assays above

COc1c(Cl)ccc(Cl)c1C(=O)O
not listed: [7] | [17] | [18]
inactive: all other assays above

CCCCCOC(=O)COc1cc(N2C(=O)C3=C(CCCC3)C2=O)c(F)cc1Cl
active: [4] 119 µM | [11] 32.6 µM
not listed: [7] | [17]
inactive: all other assays above

CC(=O)[C@H]1CC[C@H]2[C@@H]3CCC4=CC(=O)CC[C@]4(C)[C@H]3CC[C@]12C
inactive: [3] | [5] | [6] | [8] | [9] | [10] | [11] | [12] | [13] | [17] | [15] | [16]
active: [1] 94.1 µM | [2] 81.6 µM | [4] 116 µM | [7] 97.2 µM | [11] 8.67 µM | [12] 100 µM | [13] 33.4 µM and 170 µM | [14] 33.4 µM and 24.3 µM and 33.7 µM | [16] 68.4 µM

COC(=O)c1ccccc1S(=O)(=O)NC(=O)Nc1nc(OC(F)F)cc(OC(F)F)n1
not listed: [17] | [19]
inactive: all other assays above
